Screening data (PubChem BioAssay)
In the library only some 2.5% were active in any assay of this set; here they are far more common.
Jurkat NFkB inh = inhibitors of induced NF-kB luciferase reporter, primary screen, TCR NF-kB activation inhibitor project, cell-based, luminescence, uHTS; Jurkat, PMA/ionomycin-induced NF-kB luciferase reporter; inhibition, % at 4 µM; 0.53% of 330,000 active; AID 435003, 2010; in the data active = inhibition above about 50%
697 NFkB inh = inhibitors of PMA/ionomycin-induced NF-kB reporter, 697 cells, primary screen, B-cell NF-kB inhibitor project, cell-based, luminescence, uHTS; 697 B-cell NF-kB luciferase reporter, 16 h; inhibition, % at 4 µM; 0.33% of 330,000 active; AID 435022, 2010; in the data active = inhibition above about 35%
ANO1 activ = TMEM16A chloride channel activators or potentiators, primary screen, cell-based, HTS | Anoctamin-1 (Mus musculus), Q8BHY3 | 0.3% of 340,000 active | HEK293 TMEM16A/YFP-H148Q/I152L, iodide quench fluorescence; hits give low values | B-score at 10 µM;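 active = fluorescence-ratio B-score plate-corrected deviation score at least 3 library SD below zero, with starting fluorescence score within 5 deviations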;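 note: channel opened by trigger with iodide after compound preincubation; score built on the fluorescence ratio of max minus min over baseline; more negative score means more quench and so TMEM16A activation or potentiation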
TMEM16A inh = TMEM16A chloride channel inhibitors, primary screen, cell-based, HTS; Anoctamin-1 (Mus musculus), Q8BHY3; HEK293 TMEM16A/YFP iodide influx fluorescence, ionomycin; normalized B-score (activity score, 25-100; higher = stronger inhibition) at 10 µM; 1.2% of 310,000 active;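 active = ratio plate-corrected score three or more library SD toward inhibition, starting fluorescence score within five deviations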;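 note: score derived from kinetic fluorescence span divided by baseline fluorescence per well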
aSyn UTR inh = MLPCN primary screen, SNCA 5' untranslated region; alpha-synuclein 5'UTR reporter, inhibitor activity; inhibition, % (tested at 7.5 µM); 0.82% of 300,000 active; AID 1813, 2009; in the data active = inhibition above about 60%; inconclusive = no clear call, values can overlap the other calls;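 note: H4 neuroglioblastoma cells stably carrying SNCA 5'UTR luciferase fusion; 0% = DMSO wells and 100% = positive control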
KLF5 inhibitor = KLF5 expression inhibitors, primary screen, DLD-1 cells, luminescence | DLD-1 KLF5 promoter-luciferase reporter | 0.23% of 290,000 active | inhibition, % at 5 µM | AID 1700, 2009;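 active = inhibition above a per-plate limit of that plate's mean compound inhibition plus 3 SD, cut at about 60% in these data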;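 note: 0% = DMSO wells and 100% = LY294002 at 200 µM; higher means less KLF5 promoter-driven luciferase light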
697 NFkB conf = PMA/ionomycin-induced NF-kB reporter inhibitors, 697 retest, confirmation, B-cell NF-kB inhibitor project, cell-based, luminescence, single concentration; shares compounds with 697 NFkB inh; 697 B-cell NF-kB luciferase, 16 h; inhibition, % at 4 µM; 35% of 2,000 active; in the data active = inhibition mostly above about 28%, no sharp cut-off; inactive = mostly below about 22%
Starred values were filed as active, the others as inactive; i = inactive; ? = inconclusive; · = no result shown.

SMILES	Jurkat NFkB inh	697 NFkB inh	ANO1 activ	TMEM16A inh	aSyn UTR inh	KLF5 inhibitor	697 NFkB conf
COc1ccc(C(=O)N/N=C/c2sc(N3CCOCC3)nc2-c2ccccc2)cc1OC	2	41*	i	i	16	-3	32*
CCn1c(Cc2ccccc2)n[nH]c1=S	5	-1	i	i	13	-16	·
Cc1cccc(-c2nn(-c3ccccc3)cc2C(=O)N(C)CC(=O)Nc2ccc(N3CCOCC3)cc2)c1	-2	-27	i	i	-4	·	·
COC(=O)c1c(NC(=O)CCl)sc(C(=O)N2CCOCC2)c1C	9	14	i	i	-83	4	·
Cc1cc2cc(CN(CC3CCCO3)C(=O)c3cnccn3)c(=O)[nH]c2cc1C (configuration not stated)	9	36*	i	i	4	8	6
Cc1ccc(S(=O)(=O)Nc2ccc3c(c2)C(=O)N([C@H](C)CO)C[C@H](C)[C@@H](CN(C)C(=O)Nc2ccc(C(F)(F)F)cc2)O3)cc1	15	5	·	·	·	·	·
CC1=NOC(=O)/C1=C/c1ccc(-c2ccc(Cl)cc2)o1	15	21	i	i	·	-32	·
CC(C)Cn1c(S(=O)(=O)O)nc2ccccc21	-3	35*	i	i	0	-23	-23
O=C(Nc1cccnc1)c1ccc(COc2ccccc2Br)o1	35	19	i	i	27	-13	·
COc1ccc(Cc2nnc(NS(=O)(=O)c3ccc([N+](=O)[O-])cc3)s2)cc1	-14	13	i	i	2	0	·
CCOc1ccccc1N1Cc2cc(C)c(C)cc2C1	1	11	i	i	-47	-13	·
COc1cc(N=Nc2ccccc2C(=O)O)ccc1O	-17	-13	i	i	-9	-13	·
Cc1ccccc1-n1c(SCc2c(C)noc2C)nnc1-c1c[nH]c2ccccc12	-10	40*	i	i	20	16	41*
Cc1nn(-c2cccc(Cl)c2)c(Cl)c1/C=N/NC(=O)c1cccs1	-36	-314	i	i	29	4	-24
Cn1c(=O)c2c(nc(Cl)n2CC(=O)NC2(C#N)CCCCC2)n(C)c1=O	-1	-32	i	i	13	·	·
O=C(NCCN1CCOCC1)C1(C(F)(F)F)C/C(=C\Cc2ccccc2)CCCO1 (configuration not stated)	-7	19	i	i	-15	·	·
COc1ccc(Nc2cc3n(c(=O)n2)CCc2cc(OC)c(OC)cc2-3)cc1	-8	19	i	i	47	-16	·
CN1C(=O)C(C)(C)c2cc(S(=O)(=O)N3CCCCCC3)ccc21	-7	7	i	i	1	-12	·
CCOC(=O)c1ccc(NC(=O)CSc2nc(=O)n3cccc(C)c3n2)cc1	0	-16	i	i	-11	·	·
CCCCOc1ccc(C(=O)Nc2ccc(OCC(=O)N3CCOCC3)cc2)cc1	-20	8	i	i	-51	-54	·
Cc1[nH]c2ccccc2c1SCC(=O)O	-11	-2	i	i	29	-3	·
CN1C(=O)CC(c2ccco2)Sc2ccccc21 (configuration not stated)	-2	39*	i	i	-22	-13	29*
c1cncc(Nc2nc(-c3cccs3)cs2)c1	-15	-1	i	i	-218	-21	·
N#Cc1ccccc1N/C=C/C(=O)c1ccc(Cl)cc1	-143	-296	i	i	-169	·	-177
CCOc1ccc(C(=O)N/N=C/c2cc([N+](=O)[O-])cs2)cc1	11	1	i	i	23	-11	·
SMILES	Jurkat NFkB inh	697 NFkB inh	ANO1 activ	TMEM16A inh	aSyn UTR inh	KLF5 inhibitor	697 NFkB conf
CCOc1ccccc1Nc1nnc(SCC(=O)NC2CCS(=O)(=O)C2)s1 (configuration not stated)	-7	-1	i	·	·	·	·
Cc1nnc2ccc(-c3cccc(NS(=O)(=O)c4ccccc4[N+](=O)[O-])c3)nn12	-9	40*	i	i	-14	·	28
O=C1CCC2S/C(=C/Nc3ccc(C(F)(F)F)cc3)C(=O)N12 (configuration not stated)	30	81*	i	i	99*	40	49*
CCN1C=C(Cc2ccccc2C)C2=C(C1)C(c1ccccc1C)C(C#N)=C(N)O2 (configuration not stated)	8	8	i	i	10	-15	·
Cc1[nH]c2ccccc2c1C(=O)CN1C(=O)NC2(CC(C)CC(C)(C)C2)C1=O (configuration not stated)	16	38*	i	i	?	-2	49*
COc1cc2ccccc2cc1C(=O)NC1CCCC1	-43	-17	i	·	·	·	·
CNc1ncc(C(=O)c2ccc(-c3ccccc3)cc2)s1	-120	-350	i	i	-54	-126	-178
CN(C)S(=O)(=O)c1ccc(Cl)c(NC(=O)COC(=O)CNS(=O)(=O)c2c(F)cccc2F)c1	·	·	i	·	·	·	·
O=c1oc2cc(O)ccc2c2oc3cc(O)ccc3c12	-7	-8	i	i	-25	-5	·
Cc1ccc(Cn2c(CCC(=O)O)nc3ncccc3c2=O)cc1	-32	0	i	i	-1	-5	·
Cc1ccc2c(c1)N=C(c1ccccc1)CC(C(Cl)Cl)=N2	-143	-245	i	i	-74	-94	·
Fc1ccc(F)c(C2=NNC(=Nc3ccccc3F)SC2)c1	-131	-151	i	i	-110	-27	·
Cc1cc(OCC(=O)Nc2ccc(CCO)cc2)c2c(C)c(C)c(=O)oc2c1	0	36*	i	i	-10	-10	40*
COc1cc(CCC(=O)Nc2ccc(C)c(S(=O)(=O)N3CCCCCC3)c2)cc(OC)c1OC	16	-18	i	·	·	·	·
CCCOc1ccccc1C(=O)Nc1ccc(S(=O)(=O)N2CCN(C)CC2)cc1	0	-14	i	i	7	-41	·
Cc1cc(C)c(C(=O)CN2C(=O)C(=O)N(C3CCCC3)C2=O)cc1C	-26	-13	i	·	·	·	·
Cc1cc(OC(C)C(=O)N2CCN(c3ccccc3)CC2)c2c(C)c(C)c(=O)oc2c1 (configuration not stated)	4	-10	i	i	-6	-28	·
c1ccc(-c2cc(-c3nnco3)c3ccccc3n2)nc1	-9	10	i	i	9	3	·
CCOc1ccc(CNC(=O)C2CCN(c3nnc(C)c4c(C)n(-c5ccc(C)cc5)nc34)CC2)cc1	5	-50	i	i	33	8	·
c1cnc2ccc3ncccc3c2c1	-11	-6	i	i	-33	-23	·
CC(=O)NS(=O)(=O)c1ccc(NC(=O)c2ccccn2)cc1	-3	6	i	i	-16	-5	·
COC(=O)CCNC(=O)c1nn(Cc2ccccc2)c(=O)c2ccccc12	-6	11	i	i	0	-26	·
